In PubChem BioAssay:
Activity calls are given as the source filed them. Unless noted, how the calls were made is not given here.

Tests used:
[1] = tested on: Wnt5a (protein binding on small-molecule microarray); test: small molecules binding Wnt5a protein – biophysical, small-molecule microarray, 635/667 nm fluorescence, primary screen (AID 1142); conditions: 635 nm fluorescence, higher = more signal;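 further: fluorescence read at 667 nm with signal to noise per printed feature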
[2] = ATP-based viability of Huh7 replicon cells – cell-based, CellTiter-Glo luminescence, basal, 48 h, cytotoxicity control for HCV replication inhibitor project, primary screen (AID 1143); conditions: higher = more signal, called active from +8 up or from −8 down;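 further: Huh7 hepatoma cells carrying a hepatitis C replication reporter with no stimulus; test concentration not given here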
[3] = Pseudomonas biofilm growth suppression – PAO1 strain, BacTiter-Glo luminescence, LB-PBS, primary screen (AID 1144); conditions: P. aeruginosa PAO1 biofilm, 12 h, higher = more signal
[4] = basal CRE-LacZ reporter activity in PC12 – cell-based, unstimulated, primary screen (AID 1145); conditions: no forskolin, luminescence, 4.5 h, higher = more signal, called active from +8 up or from −8 down
[5] = forskolin-driven CRE-LacZ activity in PC12 – cell-based, CRE-LacZ reporter, forskolin-stimulated, primary screen (AID 1146); conditions: luminescence, 4.5 h, higher = more signal, called active from +8 up or from −8 down;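 further: PC12 cells with 6xCRE LacZ reporter stimulated by forskolin 10 µM; beta-galactosidase reporter signal reflecting CREB driven transcription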
[6] = molecular target: Streptavidin (Streptomyces avidinii) (UniProt P22629); test: compounds binding control protein streptavidin – biophysical, small-molecule microarray, 635/667 nm fluorescence, artefact control for SMM compound annotation, primary screen (AID 1147); conditions: higher = more signal;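 further: signal reflects streptavidin binding to arrayed compounds as a control protein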
Sequence of Streptavidin (Streptomyces avidinii) (P22629 whole entry, looked up): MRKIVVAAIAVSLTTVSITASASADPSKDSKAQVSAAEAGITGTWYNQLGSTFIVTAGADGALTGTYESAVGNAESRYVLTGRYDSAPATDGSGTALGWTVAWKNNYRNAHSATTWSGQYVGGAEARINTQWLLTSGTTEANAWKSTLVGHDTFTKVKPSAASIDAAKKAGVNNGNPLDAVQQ

[7] = probe aInhba binding on compound microarray – biochemical, small-molecule microarray, 635/667 nm fluorescence, primary screen (AID 1148); conditions: higher = more signal;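 further: score merges 667nm spot fluorescence with signal-to-noise for antibody binding to printed compounds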
Torsin-1A (Homo sapiens) [8] = molecular target: Torsin-1A (Homo sapiens) (UniProt O14656); test: TOR1A wild-type binding on microarray – cell lysate, small-molecule microarray, lysate, 635/667 nm, primary screen (AID 1149); conditions: COS7 hTOR1A-WT lysate, 635 nm fluorescence, higher = more signal
Sequence of Torsin-1A (Homo sapiens) (O14656 whole entry, looked up): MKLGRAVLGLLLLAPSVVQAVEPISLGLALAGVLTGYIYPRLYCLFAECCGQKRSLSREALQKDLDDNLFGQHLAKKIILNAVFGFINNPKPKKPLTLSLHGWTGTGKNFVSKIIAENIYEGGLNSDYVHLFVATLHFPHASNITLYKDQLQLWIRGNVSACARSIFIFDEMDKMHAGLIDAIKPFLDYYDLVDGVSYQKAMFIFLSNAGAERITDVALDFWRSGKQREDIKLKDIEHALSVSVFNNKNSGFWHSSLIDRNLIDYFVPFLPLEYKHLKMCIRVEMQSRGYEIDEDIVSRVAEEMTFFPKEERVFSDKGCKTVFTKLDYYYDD

Torsin-1A (Homo sapiens) [9] = molecular target: Torsin-1A (Homo sapiens) (UniProt O14656); test: torsin A mutant lysate binding on microarrays – cell lysate, small-molecule microarray, COS7 lysate, 635/667 nm fluorescence, primary screen (AID 1150); conditions: COS7 hTOR1A mutant lysate, 635 nm fluorescence, higher = more signal;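 further: score pools 667 nm emission and signal to noise measuring lysate protein binding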
[10] = tested on: Sonic hedgehog protein (Shh); test: Sonic hedgehog microarray binding compounds – biochemical, small-molecule microarray, 635/667 nm fluorescence, primary screen (AID 1151); conditions: 635 nm fluorescence, higher = more signal;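 further: Shh protein binding to compounds spotted on small-molecule microarray slides; score combines spot fluorescence intensity with signal-to-noise across triplicate slides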
[11] = optical density shifts of acrAB sulA E. coli – strain DRC41, OD650, 48 h, E. coli filamentation inducer project, primary screen (AID 1152); conditions: higher = more signal, called active from +8 up or from −8 down;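 further: E. coli MC1000 strain DRC41 lacking acrAB efflux pump and sulA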
[12] = probe aLefty1 binding on compound microarray – biochemical, small-molecule microarray, 635/667 nm fluorescence, primary screen (AID 1153); conditions: higher = more signal;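 further: score merges spot fluorescence with signal-to-noise ratio from the scanned slide images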
[13] = plasmodial surface anion channel blockers, osmotic lysis – cell-based, P. falciparum Indochina, OD700, 1 h, primary screen (AID 1154); conditions: P. falciparum Indochina infected RBC osmotic lysis, higher = more signal, called active from +8 up or from −8 down
[14] = plasmodial surface anion channel blockers, osmotic lysis – cell-based, P. falciparum Indochina, OD700, 2 h, primary screen (AID 1155);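 further: lysis reports solute entry through the parasite surface anion channel PSAC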; conditions: P. falciparum Indochina infected erythrocytes, higher = more signal, called active from +8 up or from −8 down
[15] = changes in parasitized red cell lysis, either direction – P. falciparum Indochina, OD700, 3 h, PSAC antagonist project, primary screen (AID 1156); conditions: P. falciparum-infected erythrocytes, osmotic lysis, higher = more signal, called active from +8 up or from −8 down
[16] = plasmodial surface anion channel blockers, osmotic lysis – cell-based, P. falciparum Indochina, OD700, 18 h, primary screen (AID 1157); conditions: P. falciparum Indochina infected erythrocytes, osmotic lysis OD700, 18 h; higher = more signal, called active from +8 up or from −8 down
[17] = S6 kinase pathway phospho-S6 level changes – cell-based, A549, cytoblot, luminescence, serum-stimulated, primary screen (AID 1158); conditions: 5 h, higher = more signal;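 further: serum-stimulated A549 lung adenocarcinoma cells; signal is phosphorylated S6 detected by cytoblot immunostaining with HRP secondary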
[18] = molecular target: NADPH oxidase 2 (Homo sapiens) (UniProt P04839); test: compounds shifting NOX2 Amplex Red fluorescence – cell-based, HEK293-NOX2, PMA-stimulated, NOX inhibitor project, primary screen (AID 1159); conditions: 45 min, higher = more signal, called active from +8 up or from −8 down; further: test concentration not given here
Sequence of NADPH oxidase 2 (Homo sapiens) (P04839 whole entry, looked up): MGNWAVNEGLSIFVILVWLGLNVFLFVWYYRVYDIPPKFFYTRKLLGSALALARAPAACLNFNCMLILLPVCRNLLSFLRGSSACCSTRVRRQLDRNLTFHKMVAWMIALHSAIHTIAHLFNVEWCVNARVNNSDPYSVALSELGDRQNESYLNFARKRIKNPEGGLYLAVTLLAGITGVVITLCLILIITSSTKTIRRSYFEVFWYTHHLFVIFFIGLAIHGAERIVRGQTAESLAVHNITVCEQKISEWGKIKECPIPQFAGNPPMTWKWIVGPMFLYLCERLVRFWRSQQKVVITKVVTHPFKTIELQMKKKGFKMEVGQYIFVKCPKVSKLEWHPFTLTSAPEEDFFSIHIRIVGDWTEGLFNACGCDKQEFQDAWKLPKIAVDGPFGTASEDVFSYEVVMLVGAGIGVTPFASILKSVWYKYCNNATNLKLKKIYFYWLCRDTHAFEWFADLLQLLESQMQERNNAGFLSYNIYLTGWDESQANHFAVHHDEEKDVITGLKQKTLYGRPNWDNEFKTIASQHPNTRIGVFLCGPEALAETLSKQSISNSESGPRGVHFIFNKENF

[19] = molecular target: NADPH oxidase 4 (Homo sapiens) (UniProt Q9NPH5); test: compounds shifting NOX4 Amplex Red fluorescence – cell-based, HEK293-NOX4, tetracycline-induced, NOX inhibitor project, primary screen (AID 1160); conditions: HEK293-NOX4, Amplex Red H2O2 fluorescence, 45 min; higher = more signal, called active from +8 up or from −8 down
Sequence of NADPH oxidase 4 (Homo sapiens) (Q9NPH5 whole entry, looked up): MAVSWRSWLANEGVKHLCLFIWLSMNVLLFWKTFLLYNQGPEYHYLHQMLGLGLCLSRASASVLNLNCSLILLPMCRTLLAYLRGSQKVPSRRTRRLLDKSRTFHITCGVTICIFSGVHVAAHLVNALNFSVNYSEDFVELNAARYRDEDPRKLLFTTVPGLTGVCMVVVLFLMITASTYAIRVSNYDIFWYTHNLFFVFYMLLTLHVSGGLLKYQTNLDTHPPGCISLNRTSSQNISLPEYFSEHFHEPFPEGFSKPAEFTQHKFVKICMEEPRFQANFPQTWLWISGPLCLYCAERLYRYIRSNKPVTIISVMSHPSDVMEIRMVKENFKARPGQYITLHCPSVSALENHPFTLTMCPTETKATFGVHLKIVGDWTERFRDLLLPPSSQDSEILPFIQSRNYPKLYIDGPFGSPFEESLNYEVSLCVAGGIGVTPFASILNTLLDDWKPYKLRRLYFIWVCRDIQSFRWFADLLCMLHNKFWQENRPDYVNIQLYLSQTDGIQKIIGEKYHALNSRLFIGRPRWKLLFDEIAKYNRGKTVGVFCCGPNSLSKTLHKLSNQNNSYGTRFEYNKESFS

[20] = molecular target: NADPH oxidase 5 (Homo sapiens) (UniProt Q96PH1); test: compounds shifting NOX5 Amplex Red fluorescence – cell-based, HEK293-NOX5, NOX inhibitor project, primary screen (AID 1161); conditions: HEK293-NOX5, ionomycin, 45 min, higher = more signal
Sequence of NADPH oxidase 5 (Homo sapiens) (Q96PH1 whole entry, looked up): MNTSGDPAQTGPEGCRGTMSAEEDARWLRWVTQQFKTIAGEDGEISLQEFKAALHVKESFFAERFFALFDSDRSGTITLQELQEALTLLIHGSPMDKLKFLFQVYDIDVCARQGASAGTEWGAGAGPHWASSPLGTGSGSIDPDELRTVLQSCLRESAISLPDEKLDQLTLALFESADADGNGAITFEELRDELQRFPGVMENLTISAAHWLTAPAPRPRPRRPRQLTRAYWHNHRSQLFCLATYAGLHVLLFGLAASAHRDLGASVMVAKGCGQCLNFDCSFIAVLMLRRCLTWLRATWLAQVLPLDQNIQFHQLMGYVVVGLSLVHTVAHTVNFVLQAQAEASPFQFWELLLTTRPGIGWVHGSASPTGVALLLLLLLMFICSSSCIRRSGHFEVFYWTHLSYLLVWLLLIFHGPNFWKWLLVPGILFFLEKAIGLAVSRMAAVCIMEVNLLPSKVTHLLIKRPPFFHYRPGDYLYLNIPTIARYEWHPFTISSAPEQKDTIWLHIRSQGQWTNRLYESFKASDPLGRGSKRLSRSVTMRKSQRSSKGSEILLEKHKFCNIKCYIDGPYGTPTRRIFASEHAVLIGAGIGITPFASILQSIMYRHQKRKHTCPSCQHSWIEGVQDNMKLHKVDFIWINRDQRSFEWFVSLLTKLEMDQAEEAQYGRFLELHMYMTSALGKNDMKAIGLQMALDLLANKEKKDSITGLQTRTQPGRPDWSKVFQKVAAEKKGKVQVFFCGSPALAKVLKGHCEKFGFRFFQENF

SMILES | composite z-score [1] | z-score [2] | z-score [3] | z-score [4] | z-score [5] | composite z-score [6] | composite z-score [7] | composite z-score (Torsin-1A (Homo sapiens) [8]) | composite z-score (Torsin-1A (Homo sapiens) [9]) | composite z-score [10] | z-score [11] | composite z-score [12] | z-score [13] | z-score [14] | z-score [15] | z-score [16] | z-score [17] | z-score [18] | z-score [19] | z-score [20]
COC(=O)c1c2oc(c1C(=O)OC)C(=O)NC1(CCCCC1)c1cn(nn1)C[C@H](Cc1ccccc1)NC(=O)N[C@H](CO)CC2 | -0.151 | -0.275 (inactive) | -0.926 (inactive) | 3.49 (inactive) | -0.696 (inactive) | 1.05 | -0.05 | -0.299 | 0.113 | 1.32 | 2.35 (inactive) | -0.258 | 1.66 (inactive) | -0.265 (inactive) | 0.869 (inactive) | 0.285 (inactive) | 0.229 | -0.463 (inactive) | 1.26 (inactive) | -0.0346
COC(=O)c1c2oc(c1C(=O)OC)C(=O)N[C@@H](C(C)C)Cn1cc(nn1)C1(CCCCC1)NC(=O)N[C@H](CO)CC2 | 0.432 | 0.24 (inactive) | -0.377 (inactive) | 2.08 (inactive) | -0.178 (inactive) | 0.177 | -0.0477 | 0.935 | 0.48 | 0.246 | 2.15 (inactive) | -0.146 | 1.1 (inactive) | 0.782 (inactive) | 0.144 (inactive) | 0.36 (inactive) | 0.223 | 0.644 (inactive) | 0.758 (inactive) | -0.124
Cc1ccc(C2C3C(=O)CC4C(=O)N(c5ccccc5)C(=O)C4C3CN2S(=O)(=O)c2ccc(C)cc2)cc1 (stereo not given) | 0.731 | -0.966 (inactive) | 0.538 (inactive) | -0.826 (inactive) | -0.743 (inactive) | 0.525 | 0.255 | 0.0484 | 0.392 | 0.205 | -0.339 (inactive) | 0.476 | 1.7 (inactive) | 0.714 (inactive) | 1.72 (inactive) | 0.438 (inactive) | -0.69 | 1.28 (inactive) | 0.793 (inactive) | -0.9
O=C1C2C=CC(C(O)COCc3ccccc3)N(Nc3ccc([N+](=O)[O-])cc3)C2C(=O)N1c1ccccc1 (stereo not given) | 0.43 | -3 (inactive) | -1.83 (inactive) | -0.275 (inactive) | 0.788 (inactive) | 0.464 | 0.0743 | 0.272 | 0.165 | 0.57 | 0.383 (inactive) | 0.447 | 9.2 (active) | 0.581 (inactive) | -0.214 (inactive) | -0.809 (inactive) | 0.213 | -0.51 (inactive) | -0.338 (inactive) | 0.629
